Source: PubChem BioAssay (Tox21)
Inconclusive results are not listed. A call without a number means that no potency is given here. Calls of active or inactive are those of the source. Unless noted, calls come from the whole dose curve; as a rule, active = well fitted curve in the direction sought with a large enough effect in the repeat runs; inconclusive = weak or mixed curves; inactive = no such curve, though single readings can be large; an effect the other way counts as inactive or inconclusive.

Experiments:
[1] = Caspase-3/7 induction in HepG2 cells by small molecules, qHTS assay (AID 1346978); note: nearly all actives have a fitted effect of over 15% in size
How it was run: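 Wild-type HepG2 cells (2,000/well) were settled 5 h at 37 C, 5% CO2, then exposed to compounds in DMSO for 17 h. Caspase-3/7 activity was read by luminescence 30 min after adding Caspase-Glo 3/7 reagent at room temperature.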

[2] = Caspase-3/7 induction in CHO-K1 cells by small molecules, qHTS cell viability counter screen (AID 1346979); note: nearly all actives have a fitted effect of over 35% in size; note: potency is the fitted concentration of half-maximal effect
How it was run: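 Wild-type CHO-K1 cells were seeded at 1,500 per well, rested 5hr at 37 C, then exposed to compounds in DMSO. After 16hr, CellTiter-Fluor reagent was added and fluorescence read 1hr later as the viability measure.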

[3] = Caspase-3/7 induction in CHO-K1 cells by small molecules, qHTS assay (AID 1346980); note: nearly all actives have a fitted effect of over 15% in size
How it was run: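 Wild-type cells were seeded at 1,500 per well and settled 5 hr at 37 C, 5% CO2, then exposed to DMSO-dissolved compounds for 17 hr. Caspase-Glo 3/7 reagent was added, and luminescence was read after 30min at room temperature.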

[4] = Caspase-3/7 induction in HepG2 cells by small molecules, qHTS cell viability counter screen (AID 1346981); note: nearly all actives have a fitted effect of over 30% in size; note: potency is the fitted concentration of half-maximal effect
How it was run: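 CellTiter-Fluor fluorescence measured viability in the same wells used for Caspase-Glo 3/7. HepG2 (wild type) at 2,000 cells/well were pre-incubated 5 hr, dosed, and given reagent at 16 hr, with 1 hr further at 37C.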

[5] = target: Nuclear receptor subfamily 1 group I member 2 (Homo sapiens) (UniProt O75469); experiment: Human pregnane X receptor (PXR) small molecule agonists, qHTS assay (AID 1346982); note: nearly all actives have a fitted effect of over 35% in size; note: potency is the fitted concentration of half-maximal effect
How it was run: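 Agonist mode: luminescence from ONE-Glo after 24 h compound exposure at 37C in HepG2 cells carrying hPXR-responsive CYP3A4 luciferase, plated in charcoal-stripped serum medium 5 h beforehand.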

[6] = target: Acetylcholinesterase (Homo sapiens) (UniProt P22303); experiment: Acetylcholinesterase (AChE) small molecule antagonists: colormetric cell-based qHTS assay (AID 1347395; calls by dose curve; note: nearly all actives have a fitted effect of over 30% in size; note: potency is the fitted concentration of half-maximal effect)
How it was run: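 SH-SY5Y cells, plated overnight at 37 C, were exposed to compounds for 30 min at 37 C and 5% CO2. Acetylthiocholine plus DTNB was then added, and thiocholine from endogenous AChE was quantified colorimetrically after 90 min at 37 C.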

[7] = target: Acetylcholinesterase (Homo sapiens) (UniProt P22303); experiment: Acetylcholinesterase (AChE) small molecule antagonists: enzyme-based qHTS assay (AID 1347397; calls by dose curve; note: nearly all actives have a fitted effect of over 55% in size; note: potency is the fitted concentration of half-maximal effect); conditions: Potency: AChE enzyme activity inhibition
How it was run: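 Tox21 library chemicals are tested in qHTS format against recombinant human AChE. The enzyme, dispensed at 50 mU/mL, sits with compound for 30 min at room temperature. A DTNB–acetylthiocholine cocktail follows, and colour is read after 10 min.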

Acetylcholinesterase (Homo sapiens), sequence (P22303 whole entry, looked up): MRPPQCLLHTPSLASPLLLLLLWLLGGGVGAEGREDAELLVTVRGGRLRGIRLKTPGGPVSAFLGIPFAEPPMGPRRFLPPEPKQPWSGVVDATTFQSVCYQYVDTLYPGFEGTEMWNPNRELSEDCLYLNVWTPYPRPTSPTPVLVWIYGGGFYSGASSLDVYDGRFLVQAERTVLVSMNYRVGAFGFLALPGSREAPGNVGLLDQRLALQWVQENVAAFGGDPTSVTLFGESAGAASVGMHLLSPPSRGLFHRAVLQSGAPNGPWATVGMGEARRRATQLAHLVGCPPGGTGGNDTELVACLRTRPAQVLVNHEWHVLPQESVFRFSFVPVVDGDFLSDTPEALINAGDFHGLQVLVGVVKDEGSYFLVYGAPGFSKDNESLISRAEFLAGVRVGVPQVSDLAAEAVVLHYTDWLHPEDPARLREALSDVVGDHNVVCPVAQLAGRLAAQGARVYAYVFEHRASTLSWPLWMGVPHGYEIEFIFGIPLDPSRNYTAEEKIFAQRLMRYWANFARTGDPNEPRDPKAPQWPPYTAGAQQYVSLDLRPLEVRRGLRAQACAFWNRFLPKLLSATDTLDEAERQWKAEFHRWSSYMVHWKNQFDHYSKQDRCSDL
Nuclear receptor subfamily 1 group I member 2 (Homo sapiens), sequence (O75469 whole entry, looked up): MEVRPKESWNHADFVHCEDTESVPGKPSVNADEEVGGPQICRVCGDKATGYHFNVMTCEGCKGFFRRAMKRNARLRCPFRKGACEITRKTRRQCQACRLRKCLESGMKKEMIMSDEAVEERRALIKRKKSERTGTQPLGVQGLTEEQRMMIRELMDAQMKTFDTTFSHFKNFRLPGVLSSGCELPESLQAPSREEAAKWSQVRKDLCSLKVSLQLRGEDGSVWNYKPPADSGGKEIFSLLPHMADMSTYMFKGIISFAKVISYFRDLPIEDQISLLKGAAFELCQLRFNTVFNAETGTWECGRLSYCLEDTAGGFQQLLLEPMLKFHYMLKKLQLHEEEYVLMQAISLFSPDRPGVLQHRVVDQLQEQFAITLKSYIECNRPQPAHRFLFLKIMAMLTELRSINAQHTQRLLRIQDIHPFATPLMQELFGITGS

Row | Compound | Potency [1] | Potency [2] | Potency [3] | Potency [4] | Potency [5] | Potency [6] | Potency [7]
1 | N#Cc1ccccc1Cl | inactive | inactive | inactive | inactive | inactive | inactive | inactive
2 | C=COCCCl | inactive | inactive | inactive | inactive | inactive | inactive | inactive
3 | C[As+](C)(C)CC(=O)[O-] | inactive | inactive | inactive | inactive | inactive | inactive | inactive
4 | Oc1ccccc1Br | inactive | inactive | inactive | inactive | inactive | inactive | inactive
5 | BrC(Br)C(Br)(Br)Br | inactive | 48.9 µM (active) | inactive | inactive | inactive | inactive | inactive
6 | CCc1cc(C)cc(CC)c1-c1c(OC(=O)C(C)(C)C)n2n(c1=O)CCOCC2 | inactive | 27.3 µM (active) | inactive | 30.6 µM (active) | inactive | inactive | inactive
7 | FC(Cl)(Cl)Cl | inactive | inactive | inactive | inactive | inactive | inactive | inactive
8 | Cc1ccc(C(=O)Cl)cc1 | inactive | inactive | inactive | inactive | inactive | inactive | inactive
9 | CCOC(=O)c1ccccc1S(=O)(=O)NC(=O)Nc1nc(Cl)cc(OC)n1 | inactive | inactive | inactive | inactive | inactive | inactive | inactive
10 | Fc1cccc(Cl)c1CCl | inactive | inactive | inactive | inactive | inactive | inactive | inactive
11 | CC(=[OH+])/C=C(/C)[O-].CC(=[OH+])/C=C(\C)[O-].CC(=[OH+])/C=C(\C)[O-].[Al] | inactive | inactive | inactive | inactive | inactive | inactive | inactive
12 | NNC(=O)c1ccccc1 | inactive | inactive | inactive | inactive | 31.5 µM (active) | inactive | inactive
13 | N#CCc1ccc(Cl)cc1 | inactive | inactive | inactive | inactive | inactive | inactive | inactive
14 | C1CCC2CCCCC2C1 (centres undefined) | inactive | inactive | inactive | inactive | inactive | inactive | inactive
15 | O=C(CCCN1CCC2(CC1)C(=O)NCN2c1ccccc1)c1ccc(F)cc1 | inactive | 23.7 µM (active) | inactive | 7.5 µM (active) | 4.22 µM (active) | inactive | inactive
16 | COC[C@H](C)N(C(=O)CCl)c1c(C)csc1C | inactive | inactive | inactive | inactive | inactive | inactive | inactive
17 | CCCCCCCCCCCCCCC(Br)C(=O)O (centres undefined) | inactive | inactive | inactive | inactive | inactive | inactive | inactive
18 | O=C(Cl)c1ccc(Cl)cc1 | inactive | inactive | inactive | inactive | inactive | inactive | inactive
19 | CCOP(=S)(OCC)OC(Cl)C(Cl)(Cl)Cl (centres undefined) | inactive | inactive | inactive | inactive | inactive | 35.6 µM (active) | 79.6 µM (active)
20 | COc1ccc(OC)c(CC(C)N)c1 (centres undefined) | inactive | inactive | inactive | inactive | inactive | inactive | inactive
21 | Cc1cc(C)c(C2=C(OC(=O)CC(C)(C)C)C3(CCCC3)OC2=O)c(C)c1 | inactive | inactive | inactive | inactive | inactive | inactive | inactive
22 | CCCCCCCCCBr | inactive | inactive | inactive | inactive | inactive | inactive | inactive
23 | CC1(C)C(/C=C(\Cl)C(F)(F)F)C1C(=O)OC(C#N)c1cccc(Oc2ccccc2)c1 (centres undefined) | inactive | inactive | inactive | inactive | 1.96 µM (active) | inactive | inactive
24 | CCOP(=S)(OCC)SCCS(=O)(=O)CC | inactive | inactive | inactive | inactive | inactive | 35.6 µM (active) | 71 µM (active)
25 | O=[N+]([O-])c1ccc2ccc3cccc4ccc1c2c34 | inactive | 43.2 µM (active) | inactive | 27.3 µM (active) | 21.7 µM (active) | inactive | inactive
26 | Cn1[nH]nnc1=S | inactive | inactive | inactive | inactive | inactive | inactive | inactive
27 | CC(C)CBr | inactive | inactive | inactive | inactive | inactive | inactive | inactive
